From PubChem BioAssay
An excerpt weighted towards active compounds, which were near 6.1% of everything screened.
D1 potentiator: enhances dopamine response at the human D1 receptor | P21728 | HEK293 TREx D1 cells, calcium flux, dopamine EC20 potentiation | potentiation, % at 10 µM | actives 0.036% (n = 360,000); in the data active = potentiation above about 30%; also: 0% is about no effect
D3 antag: blocks the human D3 dopamine receptor | P35462 | D3R cells, DiscoveRx beta-arrestin luminescence, antagonist mode; hits give low values | max response, negative = inhibition, % | actives 2.5% (n = 360,000); in the data active = max response below about -50%; inconclusive = no clear call, values can overlap the other calls; also: % is scaled to controls: 0 for no effect and ±100 for the full control effect
Target sequence (P35462 whole entry, looked up): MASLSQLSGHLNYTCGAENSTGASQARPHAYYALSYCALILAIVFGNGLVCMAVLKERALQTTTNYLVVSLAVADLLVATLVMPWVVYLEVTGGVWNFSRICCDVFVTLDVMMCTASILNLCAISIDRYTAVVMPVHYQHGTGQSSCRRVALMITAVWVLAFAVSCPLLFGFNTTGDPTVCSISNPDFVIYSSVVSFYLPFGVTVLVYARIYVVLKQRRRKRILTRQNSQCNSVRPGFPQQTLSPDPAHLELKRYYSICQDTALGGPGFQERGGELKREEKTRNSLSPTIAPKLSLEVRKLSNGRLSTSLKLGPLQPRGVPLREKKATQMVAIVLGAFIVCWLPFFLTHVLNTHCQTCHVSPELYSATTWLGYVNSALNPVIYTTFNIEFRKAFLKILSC
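Cells expressing the human receptor were seeded at 1500 cells/well, incubated overnight at 37 degrees C in 5% CO2, then exposed to library compounds with dopamine controls for 90 minutes at 37 degrees C before luminescent detection.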
D3 ag: D3 dopamine receptor (human) agonism. P35462. actives 0.58% (n = 410,000). AID 652048. max activation, %. D3R DiscoveRx beta-arrestin cells, luminescence, 90 min; in the data active = max activation above about 30%; also: 0% is about no effect
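Agonist mode: compounds and dopamine controls were applied to plated cells for 90 min at 37 degrees C after an overnight attachment at 1500 cells/well. Luminescent read-out followed 30 - 60 minutes at room temperature with DiscoveRx detection reagent.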
D1 antag: blocks dopamine activation of the human D1 receptor | P21728 | HEK293 TREx D1 cells, calcium flux, dopamine EC80; hits give low values | activity change, negative = inhibition, % at 10 µM | actives 3.2% (n = 360,000) | AID 504652; in the data active = activity change below about -30%; also: % is scaled to controls: 0 for no effect and ±100 for the full control effect
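Kinetic fluorescence of a calcium dye serves as the read-out. D1-expressing Hek293 Trex cells, induced overnight at 30 C, are exposed to compound for 180 s before an EC80 dopamine addition, then read 180 s further.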
D1 agonist: human D1 receptor agonism; P21728; HEK293 T-REx D1 cells, calcium flux, agonist mode; activation, % at 2 µM; actives 1% (n = 360,000); AID 504660; in the data active = activation above about 30%; also: 0% is about no effect
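Tetracycline-induced HEK293 TREx D1 cells, force-coupled to calcium signalling, were dye-loaded with a no-wash calcium kit. Compound was pin-added after a 10 s baseline. Fluorescence was read kinetically at 1 cycle/s for 180 s, with calcium rises flagged as agonism.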
* marks the source's active call; other numbers are inactive results; ? = inconclusive; · = not tested or not shown; ! = not active in a repeat.

SMILES | D1 potentiator | D3 antag | D3 ag | D1 antag | D1 agonist
Cc1cc(C)c2nc3sc(=Cc4ccc(-c5ccccc5C(=O)O)o4)c(=O)n3c2c1 | · | -23 | -4 | · | ·
Cc1ccc2c(c1)c(=O)c(C(=O)c1ccncc1)cn2CC(=O)Nc1c(C)cccc1C | -1 | · | -7 | 4 | 0
Cc1ccc(-c2nn(-c3cccc(F)c3)cc2CN(Cc2nccn2C)C(C)C)o1 | -2 | -3 | 3 | 1 | -1
COc1cccc(N2CC34C=CC(O3)C(C(=O)O)C4C2=O)c1 (stereo unspecified) | 0 | 9 | 1 | -42* | 0
O=C(c1cc(F)cc(F)c1)N1CCC(c2nc(-c3ccc(S(=O)(=O)N4CCCC4)cc3)no2)CC1 | 4 | · | 5 | 2 | -1
O=C(CSc1cn(CC(=O)N2CCCCC2)c2ccccc12)NCc1ccccc1 | -5 | · | 10 | -6 | 1
CCOc1ccc(NS(=O)(=O)c2ccc(C(=O)NCc3ccncc3)cc2)cc1 | -10 | 7 | 5 | 5 | 12
CCOC(=O)Cn1c(=O)n(C2CCCCC2)c2nc(-c3cccc(F)c3)nc(C(N)=O)c21 | -2 | · | -3 | 5 | 0
COc1cc(C(CCN2CCCC(C)C2)c2c(OC)cc(OC)c3c2OC(=O)CC3c2ccc(N(C)C)cc2)cc(OC)c1OC (stereo unspecified) | -8 | -59* | -22 | -7 | 5
COC1=CC(=Cc2c(N)n3nc(CC(=O)N4CCCCC4)sc3nc2=O)C=C(OC)C1=O | 1 | -4 | 7 | 9 | 62*
COc1cc(C)c(S(=O)(=O)n2ccc(C)n2)cc1C | -2 | -25 | -3 | -32* | 0
CC(C)Oc1ccc(CNC(=O)C2=Cc3ccccc3OC2)cc1 | 3 | · | -4 | -1 | 9
CC(C)(C)c1ccc(C(=O)Nc2ccc3c(c2)C(=O)NC3=O)cc1 | -5 | 60 | -2 | 7 | 2
COc1cc2sc3ccc(C#Cc4ccc(N)cc4)cc3c(=O)c2cc1OC | · | 6 | 35* | · | ·
NNc1nc2sc3c(c2c(=O)[nH]1)CCc1ccccc1-3 | -2 | -55* | -6 | -1 | -1
COc1cc(S(=O)(=O)NC2CCSc3ccccc32)ccc1NC(C)=O (stereo unspecified) | 2 | 5 | 6 | -11 | 6
O=C1[C@H]2CCCC[C@H]2C(=O)N1CCCCN1CCN(c2nsc3ccccc23)CC1 | · | -116* | -57 | · | ·
COC(=O)CSc1nc(N2CCOCC2)c2c(c1C#N)CC(C)(C)OC2 | -1 | 14 | -8 | -11 | 1
O=C(CSc1nc2c(c(=O)[nH]1)CCC2)Nc1ccccc1F | -2 | · | 5 | -17 | 0
Cc1nc(SCC(=O)NCC2COc3ccccc3O2)c2c(C)c(C)sc2n1 (stereo unspecified) | -1 | -26 | 93* | 15 | 1
CCOc1ccc(CCNC(=O)c2sc3ncccc3c2-n2cccc2)cc1OCC | 0 | · | 9 | -2 | 8
CCOC(=O)C1=NN(C(=O)c2ccc(OC)cc2)C(O)(c2ccc(Cl)cc2)C1 (stereo unspecified) | -4 | -13 | 0 | -27 | 128*
COc1ccc(C(=O)/C=C/Nc2ccc([N+](=O)[O-])cc2C)c(OC)c1 | -1 | 16 | 32* | -15 | 7
Cc1sc2ncn(CC(=O)NCC(=O)N(C)C3CCCCC3)c(=O)c2c1C | -3 | -14 | 18 | -34* | 0
O=C(Nc1cccc([N+](=O)[O-])c1)c1cnccn1 | -2 | 9 | 7 | -59* | 4
SMILES | D1 potentiator | D3 antag | D3 ag | D1 antag | D1 agonist
CN1CCN(CCCNC(=O)CCC(=O)N2CCOc3ccccc32)CC1 | 7 | 5 | 3 | 20 | 3
CNCCCCOc1ccccc1-c1ccccc1 | -6 | -76* | -28 | -48* | 38*
CCCc1nnc(NC(=O)c2cc3ccccc3o2)s1 | -3 | 1 | -6 | -53* | 1
CC(C)CC(=O)Nc1nnc(S(=O)(=O)N2CCc3ccccc32)s1 | -3 | -14 | -8 | -46*! | 0
Cc1c(Cl)cccc1-n1ncc(C(=O)NC2CCCCC2)c1C1CCN(C(=O)OC(C)(C)C)CC1 | 0 | · | 3 | 10 | 0
C/C(=N\Nc1ccc([N+](=O)[O-])cc1)c1cc2ccccc2o1 | -12 | -25 | -11 | -30* | 59*
Cc1ccc(S(=O)(=O)NCCC(=O)N2CCN(c3cccc(Cl)c3)CC2)cc1C | 3 | 2 | -2 | -30* | 6
Clc1ccccc1CNc1ncnc2c1c(-c1ccccc1)cn2-c1ccccc1 | -1 | · | 5 | 7 | 0
CC1=C(C(=O)Nc2ccc(C)cc2C)C(CC(C)C)n2nc(SCc3ccccc3C)nc2N1 (stereo unspecified) | -2 | · | 7 | -36* | -1
COc1ccc(C(CNC(=O)c2oc3ccc(C)cc3c2C)N2CCOCC2)cc1 (stereo unspecified) | 2 | · | -28 | 20 | 1
CCN1CCN(c2ccc(NC(=O)c3ccco3)cc2Cl)CC1 | -11 | 2 | -10 | -5 | 3
CC(=O)c1cccc(NC(=O)CCc2c(C)nc3c(-c4ccc(F)cc4)c(C)nn3c2C)c1 | -6 | · | -13 | -15 | 2
COC(=O)c1ccc(Cn2ncc3c4sc(C)cc4n(C)c3c2=O)cc1 | -3 | · | · | 0 | 6
c1ccc(-c2ccccc2OCCCN2CCOCC2)cc1 | -1 | 0 | 0 | -4 | 0
CCOC(=O)c1c(C)[nH]c(C)c1S(=O)(=O)N1CCCC(C(=O)N2CCN(c3ccc(Cl)cc3)CC2)C1 (stereo unspecified) | -1 | · | 13 | -6 | 3
CCN1CCCC1CNC(=O)c1cc2c(OC)cccc2[nH]1 (stereo unspecified) | -4 | -17 | -5 | -5 | 0
OC(CNCc1ccc(-c2ccccc2)cc1)c1ccccc1 (stereo unspecified) | -5 | 24 | -3 | 7 | 56*
Cc1cccc(NC(=O)CSc2nc3ccccc3nc2N2CC(C)OC(C)C2)c1 (stereo unspecified) | -6 | 20 | 5 | -5 | 3
Cc1cccc(N2CCN(C(c3ccncc3)c3nnnn3C(C)(C)C)CC2)c1C (stereo unspecified) | -8 | 0 | -1 | -40* | 0
COc1cccc(-n2c(=O)c3sc4ccccc4c3n(CC(=O)Nc3ccc(F)cc3F)c2=O)c1 | -3 | · | -8 | 13 | 11
NC(=O)C[n+]1cccc(C(=O)Nc2ccccc2)c1 | -2 | -67* | 0 | -3 | 7
CCn1cc2nc(SCC(=O)Nc3ccccc3C(F)(F)F)n(Cc3ccc(C)cc3)c(=O)c2n1 | 0 | · | -4 | 24 | 10
CC(C)(C)c1ccc(OCC(=O)NCCN2CCCC2)cc1 | 5 | -57* | 0 | 10 | 15
CCc1ccc(OC(C)c2nc(-c3ccc(-n4cccc4)cc3)no2)cc1 (stereo unspecified) | 0 | · | 3 | -3 | 14
CCN(CC)CCNC(=O)c1ccc2c(c1)NC(=O)c1ccccc1S2 | -4 | -18 | -8 | -30* | 1
O=C(Nc1ccccc1Oc1cccnc1)C1CCCN(C/C=C/c2ccc(F)cc2)C1 (stereo unspecified) | 1 | ? | -36 | -30* | 5
CC(=O)NC1C(Oc2cccc(C)c2)OC2COC(c3ccco3)OC2C1O (stereo unspecified) | -1 | 10 | -5 | -39* | 1
CN(C)CCCOc1cccc(Oc2ccccc2)c1 | 1 | ? | -10 | 23 | 6
O=C(c1cccc(F)c1)N1CCC(N2CCCCCC2)CC1 | -8 | -74* | 3 | 4 | 0
CCOC(=O)c1cnc2c(C)cc(Cl)cc2c1NCCCN1CCOCC1 | 5 | 23 | 4 | -35* | 4
